D2 PAM-1: HTS Assay for Positive Allosteric Modulators of the Human D2 Dopamine Receptor: Primary Screen for Potentiators; D(2) dopamine receptor (Homo sapiens), P14416; HEK293 T-REx D2, calcium flux, EC20 dopamine potentiation; potentiation, % at 10 µM; hit rate 0.34% among 340,000; AID 485347, 2010;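 active means potentiation over 3 SD above the plate norm, cut at about 30% in these data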; further: 0% is about no effect
Target sequence (P14416 whole entry, looked up): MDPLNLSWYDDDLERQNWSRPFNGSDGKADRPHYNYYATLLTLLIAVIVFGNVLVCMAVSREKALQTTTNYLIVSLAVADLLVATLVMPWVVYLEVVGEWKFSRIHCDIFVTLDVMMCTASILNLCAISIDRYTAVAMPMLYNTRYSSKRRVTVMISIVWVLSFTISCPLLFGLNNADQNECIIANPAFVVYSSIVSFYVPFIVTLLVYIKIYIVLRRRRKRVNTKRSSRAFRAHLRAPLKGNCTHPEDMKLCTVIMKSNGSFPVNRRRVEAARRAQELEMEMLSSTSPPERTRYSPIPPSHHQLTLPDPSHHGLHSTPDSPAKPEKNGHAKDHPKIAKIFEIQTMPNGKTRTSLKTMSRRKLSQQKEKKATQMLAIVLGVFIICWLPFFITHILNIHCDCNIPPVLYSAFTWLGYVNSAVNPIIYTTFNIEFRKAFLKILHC
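Cells plated with tetracycline inducer and held overnight at 30 C; calcium dye loaded 30–90 min at room temperature; baseline taken, compound added and read 180 s; EC20 dopamine then added and read 180 s.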
D2 ag-1: Beta-Arrestin HTS for Positive Allosteric Modulators of the Human D2 Dopamine Receptor: Agonists | hit rate 0.084% among 360,000 | D(2) dopamine receptor (Homo sapiens), P14416 | AID 624465, 2012 | activation, % (no concentration beside the values) | DiscoveRx PathHunter D2 beta-arrestin, luminescence, 90 min; 100% = 57 uM dopamine signal; in the data active means activation above about 40%
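Agonist mode: compounds alone added to overnight-plated D2 PathHunter cells for 90 min at 37 C, with 57 uM final dopamine (EC100) defining full response. Beta-arrestin recruitment detected by chemiluminescent reagent, read after 1 h at ambient temperature.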
D2 antag: HTS Assay for Allosteric Antagonists of the Human D2 Dopamine Receptor: Primary Screen for Antagonists; D(2) dopamine receptor (Homo sapiens), P14416; HEK293 TREx D2 cells, calcium flux, dopamine EC80; inhibition, % at 10 µM; hit rate 2% among 340,000; in the data active means inhibition above about 30%; inactive means below that, where a call was filed; further: 0% is about no effect
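Calcium mobilization kinetics were recorded at 1 s intervals in tetracycline-induced HEK293 T-REx D2 cells, first for 180 s after compound addition and then 180 s after EC80 dopamine.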
LDHA block: qHTS assay for inhibitors of human lactate dehydrogenase | L-lactate dehydrogenase A chain (Homo sapiens), P00338 | hit rate 0.15% among 480,000 | activity change, % (values are at about 110 or 230 µM) | purified LDHA, NADH/diaphorase-resazurin fluorescence; active compounds read low | AID 1347041, 2019; in the data active means activity change below about -30%;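 further: plate controls were DMSO wells for no effect and wells without enzyme for full effect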
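Remaining NADH was detected by diaphorase (0.133 mg/mL) converting 37 µM resazurin to fluorescent resorufin, read at 0 and 20 minutes. The preceding 5-minute room-temperature reaction used 2 nM LDHA, 0.2 mM sodium pyruvate and 0.06 mM NADH at pH 7.4.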
D2 PAM-2: Beta-Arrestin HTS for Positive Allosteric Modulators of the Human D2 Dopamine Receptor: Potentiators; AID 624464, 2012; DiscoveRx D2 beta-arrestin cells, luminescence, 90 min; 100% = 57 uM dopamine signal; hit rate 0.23% among 360,000; potentiation, % (concentration not given with the values); D(2) dopamine receptor (Homo sapiens), P14416; in the data active means potentiation above about 50%
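PathHunter D2 cells, attached overnight at 37 deg C, received compound in DMSO plus dopamine at EC20 (50 nM final) for 90 min at 37 deg C. Beta-arrestin recruitment was read as luminescence after 1 h with detection reagent at ambient temperature.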
D2 ag-2: HTS Assay for Allosteric Agonists of the Human D2 Dopamine Receptor: Primary Screen for Agonists. D(2) dopamine receptor (Homo sapiens), P14416. AID 485358, 2010. activation, % at 2 µM. hit rate 0.53% among 340,000. HEK293 T-REx D2 cells, calcium flux agonist mode;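 active means activation over 3 SD above normal in the single-dose calcium agonist read, cut at about 30% in these data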; further: 0% is about no effect
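In this primary screen, compounds producing a positive calcium signal within 180 s of addition to tetracycline-induced, force-coupled HEK293 Trex D2 cells are flagged; cells are dye-loaded with a no-wash calcium kit beforehand.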
Active calls of the source: *; ? = inconclusive; nt = no result given. Hits are enriched below; roughly 2.1% of the tested compounds scored in any of these assays.

SMILES	D2 PAM-1	D2 ag-1	D2 antag	LDHA block	D2 PAM-2	D2 ag-2
COc1ccc(-c2cc(C(F)(F)F)nc(N3CCN(C)CC3)n2)cc1	-18	-2	39*	3	-39	0
CCOc1ccc(NC(=O)c2ccc(NC(=O)c3ccc4ccccc4n3)cc2)cc1	nt	nt	nt	3	nt	nt
CCOc1ccccc1CN1CCC(O)CC1	-7	-1	5	-20	-7	0
COc1ccccc1N(CCC#N)C(=O)CN(C)CC(=O)Nc1ccccc1Cl	nt	nt	nt	3	nt	nt
CCc1cc(C(=O)Cc2csc(-c3ccccc3)n2)c(O)cc1O	nt	nt	nt	6	nt	nt
CN(Cc1ccc(-c2ccc(Cl)cc2)o1)C(=O)CSc1nnc(C2CC2)n1CCC(N)=O	nt	nt	nt	-2	nt	nt
COc1ccccc1NS(=O)(=O)c1cccc2cccnc12	6	-7	31*	0	-7	0
O=C(CCN1CCN(Cc2ccccc2)CC1)Nc1ccc(OCc2ccccc2)cc1	-19	0	42*	1	-22	0
O=C(O)c1cc(O)ccc1O	nt	0	nt	4	0	nt
CCCN1C=CC(=C/C=C(\C#N)C(=O)OCC)C=C1	0	nt	-6	nt	nt	34*
O=C(CSc1nc2ccccc2s1)Nc1ccc(F)c(F)c1	nt	nt	nt	4	nt	nt
Cc1cc(=O)oc2cc(OCC(=O)N3CCOCC3)ccc12	48*	-6	2	-2	-9	0
CCCCSc1nc2c(c(=O)[nH]c(=O)n2C)n1CC(O)COc1ccc(CC)cc1 (stereo not drawn)	nt	nt	nt	5	nt	nt
Cc1ccc2c(c1)NC(=O)C(CC(=O)NCCCN1CCN(c3cc(Cl)ccc3C)CC1)O2 (stereo not drawn)	-28	1	53*	2	-8	0
Cc1c(Br)c([N+](=O)[O-])nn1CC(=O)NCc1cccnc1	-6	-2	-12	3	2	-2
CC(=O)c1cc2c(cc1NC(=O)C1CCC1)OCO2	7	-4	4	-2	-1	-2
COc1ccc(OCC(O)CN2C(=O)NC(C)(C)C2=O)cc1 (stereo not drawn)	-8	-1	31*	-1	-3	0
CCOC(=O)C1=C(CN2CCc3ccccc3C2)NC(=O)NC1c1ccc(CC)cc1 (stereo not drawn)	nt	nt	nt	10	nt	nt
CC(CCc1ccccc1)NC(=O)COC(=O)c1ccc([N+](=O)[O-])cc1 (stereo not drawn)	38*	0	-12	-7	5	0
CCN(CC)C(=O)COc1ccc2c(C)cc(=O)oc2c1	nt	nt	nt	-2	nt	nt
N#Cc1ccccc1S(=O)(=O)N1CCN(CC(O)CN2CCOCC2)CC1 (stereo not drawn)	1	-3	10	-45*	-2	0
Cc1cc2c(cc1S(=O)(=O)Nc1cccc(F)c1)n(C)c(=O)c(=O)n2C	3	-1	-5	-5	2	-1
COc1ccc(NC(=O)CSc2nc(O)cc(=O)n2-c2ccc(OC)cc2)cc1	40*	5	7	-6	6	0
O=C(C1CCN(c2ncnc3c2nc2n3CCCCC2)CC1)N1CCCCC1	-12	6	13	-11	-8	35*
CCCn1cnc2c(=O)oc3ccccc3c21	5	-5	39*	-6	-9	0
SMILES	D2 PAM-1	D2 ag-1	D2 antag	LDHA block	D2 PAM-2	D2 ag-2
Cc1ccc(Nc2nc(C(N)=O)c(NC(=O)CC34CC5CC(CC(C5)C3)C4)s2)cc1	nt	nt	nt	-8	nt	nt
CCCN(CCC)CCCNC(=O)c1ccc2c(c1)N(CC)C(=O)c1ccccc1S2=O (stereo not drawn)	-22	-1	107*	-2	-6	0
Cc1c(C(=O)NCCc2ccc(S(N)(=O)=O)cc2)cccc1[N+](=O)[O-]	22	0	-5	1	-2	1
COc1cc(O)c(C(CCN2CCN(c3ccccc3)CC2)c2cc(OC)c(OC)c(OC)c2)c(OC)c1 (stereo not drawn)	-23	-2	67*	1	-24	1
C=C(C)Cn1c(SCCCCCC)nc2c1c(=O)[nH]c(=O)n2C	nt	nt	nt	0	nt	nt
Cn1nc(C(=O)Nc2cccc(Cl)c2)c2c1-c1ccsc1CC2	nt	nt	nt	-1	nt	nt
Cc1ccccc1OCC(=O)OCC(=O)Nc1ccc(Cl)cn1	-12	-3	31*	-2	-4	1
O=S(=O)(c1ccc2c(c1)CCN2Cc1cccc(Cl)c1)N1CCOCC1	nt	nt	nt	-23	nt	nt
Cc1cccc(N(CC(=O)NC2CCCC2)C(=O)CS(=O)CC(=O)Nc2ccc3c(c2)OCO3)c1 (stereo not drawn)	-14	-3	32*	-4	-8	0
COc1cc(C2CC(=O)Nc3c2c(C)nn3-c2ccc(C)cc2)cc(OC)c1O (stereo not drawn)	nt	nt	nt	95	nt	nt
CCC(=O)Nc1cccc(NC(=O)c2ccc(C)cc2Cl)c1	-8	0	35*	-1	-9	-2
COc1ccc(Cl)cc1NC(=O)CNC(c1ccccc1)c1ccccc1	-2	-2	-6	-4	-5	1
CCC(=O)Nc1cccc(-c2nnc(SCC(=O)NCc3ccco3)n2C)c1	-5	-5	11	-31*	-16	1
O=C(CSc1n[nH]c(-c2cc(Br)ccc2O)n1)N1CCCC1	nt	nt	nt	13	nt	nt
CCC(C)(C)NC(=O)C(c1cccn1C)N(C(=O)Cn1nnc2ccccc21)c1ccc(OC)cc1OC (stereo not drawn)	1	-3	30*	5	-12	0
CCCN(Cc1nnc(-c2ccccc2Cl)o1)C(=O)c1cccc(S(=O)(=O)N(C)C)c1	nt	nt	nt	4	nt	nt
CCN(CC(=O)Nc1ccc(OC)cc1)C(=O)c1cc(S(=O)(=O)N(C)C)ccc1N1CCCC1	6	-2	-11	-6	-16	0
Cc1cc2oc(=O)cc(CSc3nnc(C)n3N)c2cc1C(C)C	16	0	3	2	18	-2
COC(=O)CN1C(=O)N/C(=C/c2cc3c(cc2OC)OCO3)C1=O	35*	-5	29	3	15	0
N/C(=N\OC(=O)c1cc(Br)ccc1Cl)c1cccnc1	2	?	-27	-3	1	1
CCc1noc(C)c1C(=O)NNC(=O)c1ccccc1	-8	-3	-11	-4	0	0
COc1ccc(C(=O)Nc2cc(C(F)(F)F)ccc2-n2cnc3ccccc32)cc1	13	2	-3	-2	-5	0
CC(C)NS(=O)(=O)c1ccc(OCC(N)=O)c(Cl)c1	6	-1	34*	-4	-11	0
Cc1ccc(CNC(=O)CCC(=O)n2ncc3cc(C)ccc32)cc1	2	-5	47*	-11	-2	0
CCC1(c2ccc(F)cc2)NC(=O)N(CC(=O)N2CCOCC2)C1=O (stereo not drawn)	-7	-1	13	-11	-1	-1
Cc1ccc(/C=C/C(=O)Oc2ccc(-c3ccc(C#N)cc3)cc2)o1	nt	nt	nt	10	nt	nt

Screens deposited in PubChem BioAssay by National Center for Advancing Translational Sciences (NCATS).
